From PubChem BioAssay (NCI)
About 79,000 compounds went through this panel and 15% of them were active in at least one assay; those are over-represented in the sample as a whole. Active and inactive are the calls of the source. Cut-off read from the data, not from the text of the source: active = growth inhibition above about 70%; inactive = the rest.

Experiments:
[1] = NCI Yeast Anticancer Drug Screen. Data for the wt1 strain (AID 149);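 note: 0% = growth of vehicle-treated wt1 cultures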; conditions: S. cerevisiae wt1 strain (SPY 50644) growth inhibition, hits give high values
In short: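 Using yeast strain wt1, compound-induced growth inhibition was determined against vehicle-treated cultures.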

[2] = NCI Yeast Anticancer Drug Screen. Data for the rad50EPP+ strain (AID 151);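 note: 0% = growth of vehicle-treated control cultures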; conditions: S. cerevisiae rad50 mutant strain, hits give high values
In short: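 One strain with a rad50 alteration (rad50EPP+) was compound-treated, its growth then compared to that of vehicle controls.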

[3] = NCI Yeast Anticancer Drug Screen. Data for the rad50 strain (AID 155);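 note: 0% = growth of vehicle-only cultures of the same strain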; conditions: S. cerevisiae rad50 strain growth inhibition, hits give high values
In short: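 Relative growth inhibition (compound vs vehicle) was measured in yeast with a defined repair-gene alteration.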

[4] = NCI Yeast Anticancer Drug Screen. Data for the mec2-1 strain (AID 157); conditions: S. cerevisiae mec2-1 strain, hits give high values
In short: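 Test agents were screened against the mec2-1 yeast strain, with defined DNA repair or cell cycle alteration. Growth was scored as inhibition against vehicle-only controls.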

[5] = NCI Yeast Anticancer Drug Screen. Data for the rad14 strain (AID 159);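 note: 0% = growth of vehicle-treated control cultures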; conditions: S. cerevisiae rad14 strain growth inhibition, hits give high values
In short: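 Screen for anticancer potential: a yeast strain altered in DNA damage repair is grown with compound, and reduced growth is quantified against vehicle controls.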

[6] = NCI Yeast Anticancer Drug Screen. Data for the sgs1 mgt1 strain (AID 161);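 note: 0% = growth of cultures given vehicle only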; conditions: S. cerevisiae sgs1 mgt1 strain, hits give high values
In short: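 Read-out: growth inhibition vs vehicle controls. Cells: mutant yeast strain deficient in DNA damage repair.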

[7] = NCI Yeast Anticancer Drug Screen. Data for the CLN2oe strain (AID 163);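 note: 0% = growth of vehicle-only control cultures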; conditions: S. cerevisiae CLN2oe strain, hits give high values
In short: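 Here, growth inhibition in a cell-cycle-altered yeast strain after compound exposure was quantified against vehicle control growth.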

[8] = NCI Yeast Anticancer Drug Screen. Data for the cln2 rad14 strain (AID 165);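 note: 0% = growth equal to vehicle treated cultures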; conditions: S. cerevisiae cln2 rad14 strain, hits give high values
In short: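 Growth of compound-exposed yeast (cln2 rad14 genotype) measured and expressed as inhibition relative to vehicle.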

[9] = NCI Yeast Anticancer Drug Screen. Data for the bub3 strain (AID 167); conditions: S. cerevisiae bub3 mutant strain, hits give high values
In short: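 Screening used yeast with an engineered genetic alteration affecting cell cycle control. Compound-exposed cultures were compared with vehicle cultures, and reduced growth was taken as inhibition.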

[10] = NCI Yeast Anticancer Drug Screen. Data for the wt2 strain (AID 169);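 note: 0% = growth of vehicle-treated yeast cultures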; conditions: S. cerevisiae wt2 strain growth inhibition, hits give high values
In short: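 Genetically defined yeast strains from a DNA-repair/cell-cycle panel were used. Compound-exposed yeast growth was measured, and the inhibition was calculated relative to vehicle treatment.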

[11] = NCI Yeast Anticancer Drug Screen. Data for the mlh1 strain (AID 171);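 note: 0% = growth of vehicle-treated control cultures of the same strain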; conditions: S. cerevisiae mlh1 strain growth inhibition, hits give high values
In short: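 Here the genetically defined yeast mutant is grown with each compound, and the extent to which its growth falls below that of vehicle-exposed cells is reported.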

[12] = NCI Yeast Anticancer Drug Screen. Data for the sgs1 strain (AID 173);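 note: 0% = growth of vehicle-only control cultures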; conditions: S. cerevisiae sgs1 mutant, hits give high values
In short: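 Relative growth inhibition, referenced to vehicle, was determined in a yeast strain with a defined alteration affecting DNA damage repair or cell cycle control after compound exposure.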

[13] = NCI Yeast Anticancer Drug Screen. Data for the mlh1 rad18 strain (AID 175); conditions: S. cerevisiae mlh1 rad18 strain growth inhibition, hits give high values
In short: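 In this whole-cell yeast screen, a strain with altered DNA damage repair is challenged with compound, and its growth is measured against matched vehicle-treated controls.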

[14] = NCI Yeast Anticancer Drug Screen. Data for the rad18 strain (AID 177); conditions: S. cerevisiae rad18 mutant growth inhibition, hits give high values
In short: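 Screen uses a yeast strain with a defined lesion in DNA damage repair; compound effect is read as loss of growth compared to untreated vehicle cultures.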

[15] = at 5.0 µM (retest, dose inferred, filed as 0.5)
[16] = at 50.0 µM (retest, dose inferred, filed as 5.0)

Measured: growth inhibition

Clc1c(Cl)c(Cl)c2n[nH]nc2c1Cl
inactive: [1]; at 1.2 µM -23% | [1]; at 3.7 µM -16% | [1]; at 11.0 µM -9% | [1]; at 33.0 µM 14% | [2]; at 1.2 µM -62% | [2]; at 3.7 µM -51% | [2]; at 11.0 µM -28% | [2]; at 33.0 µM 18% | [2]; at 100.0 µM 20% | [3]; at 1.2 µM -13% | [3]; at 3.7 µM -21% | [3]; at 11.0 µM -9% | [3]; at 33.0 µM 14% | [3]; at 50.0 µM 60.1% | [4]; at 1.2 µM -6% | [4]; at 3.7 µM -20% | [4]; at 11.0 µM -21% | [4]; at 33.0 µM 9% | [4]; at 50.0 µM 54.8% | [5]; at 1.2 µM -9% | [5]; at 3.7 µM -19% | [5]; at 11.0 µM -9% | [5]; at 33.0 µM 11% | [6]; [15] -17% | [7]; at 1.2 µM -7% | [7]; at 3.7 µM -10% | [7]; at 11.0 µM 1% | [7]; at 33.0 µM 21% | [8]; [15] 57% | [8]; [16] 57% | [9]; at 1.2 µM -21% | [9]; at 3.7 µM -18% | [9]; [15] -11% | [9]; at 11.0 µM -10% | [9]; at 33.0 µM 15% | [10]; at 1.2 µM -24% | [10]; at 3.7 µM -18% | [10]; at 11.0 µM -7% | [10]; at 33.0 µM -3% | [11]; at 1.2 µM -59% | [11]; at 3.7 µM -52% | [11]; at 11.0 µM -33% | [11]; at 33.0 µM 14% | [12]; at 1.2 µM -40% | [12]; at 3.7 µM -26% | [12]; at 11.0 µM -12% | [12]; at 33.0 µM 30% | [13]; at 50.0 µM 37.5%
active: [1]; at 100.0 µM 87% | [3]; [15] 100% | [3]; [16] 100% | [3]; at 100.0 µM 75% | [4]; [15] 100% | [4]; [16] 100% | [4]; at 100.0 µM 82% | [5]; at 100.0 µM 94% | [6]; [16] 78% | [7]; at 100.0 µM 76% | [9]; [16] 73% | [9]; at 100.0 µM 87% | [10]; at 100.0 µM 94% | [11]; at 100.0 µM 75% | [12]; at 100.0 µM 91% | [13]; [15] 100% | [13]; [16] 100%

Oc1ccc(C=Nc2ccccc2O)cc1
inactive: [2]; at 1.2 µM 35% | [2]; at 3.7 µM 68% | [3]; at 1.2 µM 68% | [3]; [15] 13% | [4]; at 1.2 µM 23% | [4]; at 3.7 µM 29% | [4]; [15] 26% | [4]; at 11.0 µM 33% | [4]; at 33.0 µM 44% | [4]; [16] 14% | [4]; at 50.0 µM 23% | [4]; at 100.0 µM 65% | [5]; at 1.2 µM 17% | [5]; at 3.7 µM 16% | [5]; at 11.0 µM 20% | [5]; at 33.0 µM 25% | [5]; at 100.0 µM 38% | [6]; [15] 15% | [6]; [16] 42% | [6]; at 50.0 µM 28.8% | [7]; at 1.2 µM 47% | [7]; at 3.7 µM 58% | [7]; at 11.0 µM 60% | [7]; at 33.0 µM 56% | [7]; at 100.0 µM 64% | [8]; [15] 11% | [8]; [16] 31% | [8]; at 50.0 µM 1.55% | [9]; [15] 55% | [10]; at 1.2 µM 25% | [10]; at 3.7 µM 30% | [10]; at 11.0 µM 33% | [10]; at 33.0 µM 43% | [10]; at 100.0 µM 65% | [11]; at 1.2 µM 32% | [11]; at 3.7 µM 45% | [11]; at 11.0 µM 36% | [11]; at 33.0 µM 45% | [12]; at 1.2 µM 32% | [12]; at 3.7 µM 36% | [12]; at 11.0 µM 37% | [12]; at 33.0 µM 51% | [12]; at 100.0 µM 67% | [13]; [15] 48% | [14]; at 1.2 µM 61%
active: [2]; at 11.0 µM 90% | [2]; at 33.0 µM 90% | [2]; at 100.0 µM 94% | [3]; at 3.7 µM 85% | [3]; at 11.0 µM 81% | [3]; at 33.0 µM 84% | [3]; [16] 80% | [3]; at 50.0 µM 78.8% | [3]; at 100.0 µM 90% | [9]; at 1.2 µM 75% | [9]; at 3.7 µM 82% | [9]; at 11.0 µM 81% | [9]; at 33.0 µM 83% | [9]; [16] 86% | [9]; at 50.0 µM 80.3% | [9]; at 100.0 µM 92% | [11]; at 100.0 µM 73% | [13]; [16] 86% | [13]; at 50.0 µM 70% | [14]; at 3.7 µM 78% | [14]; at 11.0 µM 76% | [14]; at 33.0 µM 75% | [14]; at 100.0 µM 85%
